Measurements from PubChem BioAssay (NCI).
This is part of a sample that, as a whole, favours compounds with a hit. Of some 83,000 tested, about 20% had one in any assay.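 Cell lines were cultured in 96-well plates, exposed to a single compound concentration, and assessed for percent growth 48 hours later.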 Active and inactive are the calls of the source. Rule for the calls: active = growth percent below 10; inactive = the rest.

Columns and labels:
Experiment in all cases: NCI-60 one-dose screen, 48 h (100 = growth as untreated, 0 = no growth, -100 = all killed)
Conditions in all cases: 10 µM unless noted
[1] = tested on: DU-145 prostate
[2] = tested on: K-562 leukemia
[3] = tested on: MALME-3M melanoma
[4] = tested on: MDA-MB-231 breast
[5] = tested on: RXF 393 renal
[6] = tested on: SF-268 CNS
[7] = tested on: SF-295 CNS
[8] = tested on: SF-539 CNS
[9] = tested on: UACC-257 melanoma
[10] = tested on: M14 melanoma
[11] = tested on: HCT-15 colon
[12] = tested on: SNB-75 CNS
[13] = tested on: SNB-19 CNS
[14] = tested on: U251 CNS
[15] = tested on: PC-3 prostate
[16] = tested on: SK-MEL-5 melanoma
[17] = tested on: LOX IMVI melanoma
[18] = tested on: HT29 colon
[19] = tested on: UACC-62 melanoma
[20] = tested on: SK-MEL-28 melanoma

Measured: growth

COc1ccc(-c2oc(=O)ccc2-c2cc(OC)c(OC)c(OC)c2)cc1F
inactive: [1] 109% | [2] 26.7% | [3] 68.9% | [4] 77.3% | [5] 90.9% | [6] 95.3% | [7] 62.4% | [8] 80.4% | [9] 66.4% | [10] 60.8% | [11] 68.2% | [12] 106% | [13] 92.1% | [14] 81.9% | [15] 66.4% | [16] 66.5% | [17] 67.4%

C=CCn1c(SCC(=O)Nc2ccc(C(=O)/C=C/c3ccccc3)cc2)nnc1-c1ccc(OC)c(OC)c1
inactive: [1] 89.6% | [2] 47.5% | [3] 105% | [4] 77.1% | [5] 85.7% | [6] 86% | [8] 92.1% | [9] 79.9% | [10] 73.6% | [11] 64.2% | [18] 80.1% | [12] 79.1% | [13] 76.4% | [14] 72.7% | [15] 67.8% | [16] 61.3% | [19] 72.1% | [17] 84.9% | [20] 97.6%

CC(=O)c1c(C)nc(-c2cc(C)cc(Cl)c2)nc1-c1cccc(Oc2ccccc2)c1
inactive: [1] 85.8% | [2] 19.9% | [3] 74.8% | [4] 55% | [5] 90.5% | [6] 71% | [7] 77.3% | [8] 86% | [9] 81.1% | [10] 31.7% | [11] 60.2% | [18] 39.5% | [12] 72.4% | [13] 79.3% | [15] 53.4% | [16] 77.1% | [19] 52.1% | [17] 78.4% | [20] 76.2%

CC(CN1CCN(CCOCCO)CC1)CN1c2ccccc2Sc2ccc(Cl)cc21 (centres undefined)
inactive: [1] 70.3% | [3] 45.1% | [4] 29.9% | [5] 56.8% | [6] 63.8% | [8] 79.2% | [11] 32.7% | [12] 69.7% | [13] 100% | [14] 58.6% | [15] 43.9% | [16] 16.1% | [17] 20.5% | [20] 49%
active: [2] 6.64% | [9] -3.9% | [10] 5.98% | [18] -30.1% | [19] -42.8%

Cc1cc(C)c(C#N)c(SCC(=O)c2sc3c(C#N)c(C)cc(C)[n+]3c2[O-])n1
inactive: [3] 17.5% | [4] 15.2% | [6] 22.9% | [9] 51.9% | [10] 12.2% | [11] 15.9% | [13] 75.5% | [15] 24% | [16] 10.8% | [19] 47.9% | [17] 20.4% | [20] 30.3%
active: [1] -6.34% | [2] 5.26% | [5] -21.5% | [7] -52.3% | [8] -11.3% | [12] 9% | [14] 7.69%

Cc1ccc(NC(=O)c2[nH]c(SCCN(C)C)nc2-c2ccc(F)cc2)cc1Nc1ccc2ncn(C)c(=O)c2c1
active: [3] -12.8% | [10] 2.94%
inactive: [1] 80.1% | [2] 40.2% | [4] 40.6% | [5] 71.5% | [6] 71.1% | [7] 82.9% | [8] 65% | [9] 22% | [11] 65.4% | [18] 21.4% | [12] 66% | [13] 92.4% | [15] 88.5% | [16] 30.8% | [19] 12.5% | [17] 28% | [20] 16.5%

O=C(NNC(=S)Nc1ccccc1)c1ccc(Nc2ncnc3c2cnn3-c2cccc(Br)c2)cc1
inactive: [1] 107% | [2] 112% | [3] 101% | [4] 110% | [5] 99.6% | [6] 95.4% | [8] 98.5% | [9] 114% | [10] 100% | [11] 110% | [18] 105% | [12] 80% | [13] 101% | [14] 114% | [15] 93.5% | [16] 100% | [19] 94.6% | [17] 97.3% | [20] 110%

CCCCn1cnc(-c2cc(-c3ccccc3)cc(C(F)(F)F)c2)n1
inactive: [1] 106% | [2] 95.9% | [3] 89.6% | [4] 106% | [5] 99.9% | [6] 104% | [7] 102% | [8] 103% | [9] 96.7% | [10] 98% | [11] 104% | [18] 101% | [12] 98.9% | [13] 98.6% | [15] 82.7% | [16] 101% | [19] 90.3% | [17] 105% | [20] 109%

COc1ccc(C2C3CCc4ccccc4C3=NN2C(=O)c2cc(OC)c(OC)c(OC)c2)cc1O (centres undefined)
inactive: [1] 111% | [2] 52.7% | [3] 77.2% | [4] 103% | [5] 56.8% | [6] 105% | [7] 91.2% | [8] 101% | [9] 110% | [10] 101% | [11] 109% | [12] 89.4% | [13] 109% | [14] 108% | [15] 92.2% | [16] 104% | [19] 105% | [17] 94.6%

CC(C)(C)c1ccc(Cn2c(-c3nonc3N)nc3ccccc32)cc1
inactive: [1] 83.3% | [2] 19.1% | [3] 82.3% | [4] 81.8% | [5] 77.8% | [6] 75.6% | [7] 71.5% | [8] 89.7% | [9] 76.8% | [10] 66.9% | [11] 49.1% | [18] 41.6% | [12] 61.7% | [13] 77.4% | [15] 67.4% | [16] 74.9% | [19] 69.5% | [17] 70.2% | [20] 72.7%

CCOC(=O)c1sc2nc(-c3cc4ccccc4o3)cc(-c3ccc(Cl)cc3)c2c1N
inactive: [1] 99.6% | [2] 102% | [3] 88.5% | [4] 106% | [5] 124% | [6] 97.3% | [8] 120% | [9] 114% | [10] 112% | [11] 101% | [18] 105% | [12] 74.7% | [13] 101% | [14] 95.8% | [15] 77% | [16] 110% | [19] 66.8% | [17] 91.6% | [20] 108%

CNCc1cccc2c1OCCOCCOCCC(C)S(=O)(=O)c1ccc(cc1)-c1cnc(N)c(n1)C(=O)N2 (centres undefined)
inactive: [1] 24.1% | [3] 75.3% | [4] 57.4% | [5] 16.4% | [6] 54.2% | [7] 98.8% | [8] 25% | [9] 50.6% | [10] 52% | [11] 17.8% | [12] 10.5% | [13] 53.8% | [14] 19.2% | [15] 32.3% | [16] 78.8% | [19] 60.6% | [17] 48.8%
active: [2] 7.1%

CC(=O)OC1Oc2cc(C)c(C)cc2-c2oc(=O)c(-c3cc4ccccc4oc3=O)cc21 (centres undefined)
inactive: [1] 89.7% | [2] 106% | [3] 107% | [4] 92.4% | [6] 61.3% | [7] 76% | [8] 88.4% | [9] 117% | [10] 96.3% | [11] 117% | [18] 110% | [12] 92.5% | [13] 116% | [15] 91.9% | [16] 115% | [17] 84.7% | [20] 152%
active: [5] -1.16%

Cc1ccc2nc(CN(CCN(Cc3nc4ccc(C)cc4[nH]3)Cc3nc4ccc(C)cc4[nH]3)Cc3nc4ccc(C)cc4[nH]3)[nH]c2c1
active: [1] -99.6% | [2] -25.7% | [3] -70.4% | [4] -81.7% | [5] -92.5% | [6] -85% | [7] -86.8% | [8] -99.7% | [9] -91.8% | [10] -79.4% | [11] -94.3% | [12] -100% | [13] -100% | [14] -94.1% | [15] -83.4% | [16] -100% | [19] -85.3% | [17] -90.8% | [20] -94.8%

O=C1/C(=C\c2cccn2Cc2ccc(Cl)cc2)c2ccccc2N1c1c(Cl)cccc1Cl
inactive: [1] 105% | [2] 75.6% | [3] 79.5% | [4] 68.1% | [5] 78.3% | [6] 88.1% | [7] 87.7% | [8] 88.8% | [9] 93.1% | [10] 101% | [11] 61.4% | [12] 82.2% | [13] 87.8% | [14] 75.6% | [15] 57.5% | [16] 66.1% | [19] 71.7% | [17] 91.9% | [20] 91%

O=C(NO)c1ccc(NCc2csc3ccccc23)cc1
inactive: [1] 54.3% | [2] 62% | [3] 60.8% | [4] 60.9% | [5] 71.2% | [6] 68.8% | [8] 70.3% | [9] 70.2% | [10] 59.4% | [11] 39% | [18] 79.2% | [12] 56% | [13] 69.5% | [14] 57.4% | [15] 52.4% | [16] 74.4% | [19] 57.8% | [17] 71.6% | [20] 91.2%
